Measured values: PubChem BioAssay (NCI)
Where “and” joins values, the source holds several entries; their conditions need not be identical. Identical values can stand only once. This is part of a sample that, as a whole, favours compounds with a hit. Of some 79,000 tested, about 15% had one in any assay. Some structures have more than one record in an assay (separate samples or runs), and their calls can disagree. Calls of active or inactive are those of the source. Cut-off read from the data, not from the text of the source: active = growth inhibition above about 70%; inactive = the rest.

Tests used:
[1] = NCI Yeast Anticancer Drug Screen. Data for the mec2-1 strain (AID 157); conditions: S. cerevisiae mec2-1 strain, stronger effect = higher value
Method in brief: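 Test agents were screened against the mec2-1 yeast strain, with defined DNA repair or cell cycle alteration. Growth was scored as inhibition against vehicle-only controls.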

[2] = NCI Yeast Anticancer Drug Screen. Data for the sgs1 mgt1 strain (AID 161);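 note: 0% = growth of cultures given vehicle only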; conditions: S. cerevisiae sgs1 mgt1 strain, stronger effect = higher value
Method in brief: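 Inhibition of yeast growth, normalised to vehicle-treated controls, is reported for a strain bearing genetic alterations in DNA damage repair.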

[3] = NCI Yeast Anticancer Drug Screen. Data for the cln2 rad14 strain (AID 165);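 note: 0% = growth equal to vehicle treated cultures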; conditions: S. cerevisiae cln2 rad14 strain, stronger effect = higher value
Method in brief: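 Growth of compound-exposed yeast (cln2 rad14 genotype) measured and expressed as inhibition relative to vehicle.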

[4] = NCI Yeast Anticancer Drug Screen. Data for the bub3 strain (AID 167); conditions: S. cerevisiae bub3 mutant strain, stronger effect = higher value
Method in brief: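 Part of a panel of yeast mutants defective in DNA damage repair or cell cycle regulation. Each strain is grown with compound, and inhibition is calculated relative to solvent-treated cultures.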

[5] = NCI Yeast Anticancer Drug Screen. Data for the mlh1 rad18 strain (AID 175); conditions: S. cerevisiae mlh1 rad18 strain growth inhibition, stronger effect = higher value
Method in brief: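 In this whole-cell yeast screen, a strain with altered DNA damage repair is challenged with compound, and its growth is measured against matched vehicle-treated controls.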

[6] = NCI Yeast Anticancer Drug Screen. Data for the rad50 strain (AID 155);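 note: 0% = growth of vehicle-only cultures of the same strain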; conditions: S. cerevisiae rad50 strain growth inhibition, stronger effect = higher value
Method in brief: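 Cells are treated with compound, grown, and their growth is then scored against vehicle-only cultures of the same repair-deficient yeast strain.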

[7] = at 5.0 µM (retest, dose inferred, filed as 0.5)
[8] = at 50.0 µM (retest, dose inferred, filed as 5.0)

SMILES | growth inhibition [1, 7] | growth inhibition [1, 8] | growth inhibition ([1]; at 50.0 µM) | growth inhibition [2, 7] | growth inhibition [2, 8] | growth inhibition ([2]; at 50.0 µM) | growth inhibition [3, 7] | growth inhibition [3, 8] | growth inhibition ([3]; at 50.0 µM) | growth inhibition [4, 7] | growth inhibition [4, 8] | growth inhibition ([4]; at 50.0 µM) | growth inhibition [5, 7] | growth inhibition [5, 8] | growth inhibition ([5]; at 50.0 µM) | growth inhibition ([6]; at 50.0 µM) | growth inhibition [6, 7] | growth inhibition [6, 8]
CCCCCCCCCCCCCCCC(=O)NCC[N+](C)(C)C | 52% (inactive) | 100% (active) | 99.7% (active) | 50% (inactive) | 99% (active) | 99.8% (active) | 10% (inactive) | 99% (active) | 99.2% (active) | 58% (inactive) | 100% (active) | 99.5% (active) | 36% (inactive) | 99% (active) | 99.6% (active) | – | – | –
NC(CCCCNC(=O)c1ccccc1)C(=O)O (configuration not stated) | – | – | – | 0% (inactive) | -3% (inactive) | 0.1% (inactive) and -35.4% (inactive) | 3% (inactive) | 4% (inactive) | 91.9% (active) and -28.2% (inactive) | 17% (inactive) | -2% (inactive) | -5% (inactive) and -23.4% (inactive) | -3% (inactive) | -3% (inactive) | -1.1% (inactive) and -21.9% (inactive) | – | – | –
O=C(O)C1CC(O)CN1 (configuration not stated) | – | – | -9.75% (inactive) and 11.6% (inactive) and -22.9% (inactive) | – | – | 31.4% (inactive) and 15.3% (inactive) and 1.95% (inactive) | – | – | -4.7% (inactive) and 4.45% (inactive) and -18.1% (inactive) | – | – | 23.1% (inactive) and 13.8% (inactive) and 2.75% (inactive) | – | – | 30.6% (inactive) and 13.9% (inactive) and 1.9% (inactive) | 26.6% (inactive) and 12.2% (inactive) and -2.5% (inactive) | – | –
Oc1ccccc1C=Nc1ccccc1O | 8% (inactive) | 22% (inactive) | 36.7% (inactive) and 41.9% (inactive) | 7% (inactive) | 16% (inactive) | 35.5% (inactive) and 42.1% (inactive) | -5% (inactive) | 5% (inactive) | 17.2% (inactive) and 32.1% (inactive) | 79% (active) | 65% (inactive) | 54.4% (inactive) and 72.1% (active) | 38% (inactive) | 47% (inactive) | 49.8% (inactive) and 29.6% (inactive) | – | – | –
CC(=O)Nc1c(Cl)c(Cl)c2c(c1Cl)Cc1cc(Cl)ccc1-2 | – | – | – | 99% (active) | 49% (inactive) | 96.1% (active) | 97% (active) | 99% (active) | 95.5% (active) | 99% (active) | 99% (active) | 98.3% (active) | 99% (active) | 99% (active) | 98.5% (active) | 98.2% (active) | 99% (active) | 99% (active)
O=C(OC1COC(OC(=O)c2ccccc2)C(OC(=O)c2ccccc2)C1OC(=O)c1ccccc1)c1ccccc1 (configuration not stated) | – | – | -7.1% (inactive) [middle of 4 runs] | – | – | 9.5% (inactive) [middle of 4 runs] | – | – | -21.6% (inactive) [middle of 4 runs] | – | – | – | – | – | -4.1% (inactive) [middle of 4 runs] | 20.4% (inactive) [middle of 4 runs] | – | –
OCC(O)C(O)C(O)C(O)C(/C=N/Nc1ccccc1)=N/Nc1ccccc1 (configuration not stated) | -5% (inactive) | 61% (inactive) | – | -39% (inactive) | 30% (inactive) | – | 2% (inactive) | 82% (active) | – | -3% (inactive) | 54% (inactive) | – | 8% (inactive) | 86% (active) | – | – | -19% (inactive) | 91% (active)
O=NC1C(Cl)C2CC1C1C(Br)C(Br)CC21 (configuration not stated) | – | – | – | -3% (inactive) and -2% (inactive) | 2% (inactive) and 29% (inactive) | 19.9% (inactive) and 66.5% (inactive) and 56.3% (inactive) | 1% (inactive) and 0% (inactive) | 1% (inactive) and 16% (inactive) | -26.6% (inactive) and 7.1% (inactive) and 6.65% (inactive) | 4% (inactive) and 0% (inactive) | -7% (inactive) and 7% (inactive) | -5.1% (inactive) and 11.2% (inactive) and 8.2% (inactive) | 6% (inactive) and 4% (inactive) | 31% (inactive) and 52% (inactive) | 30.6% (inactive) and 69.8% (inactive) and 59.1% (inactive) | 3.2% (inactive) and 55.5% (inactive) and 48.2% (inactive) | 4% (inactive) and 3% (inactive) | 4% (inactive) and 46% (inactive)
CN(C)CCNc1ccc(CO)c2oc3ccc(O)cc3c(=O)c12 | 13% (inactive) | 41% (inactive) | 59.9% (inactive) | 13% (inactive) | 36% (inactive) | 9.95% (inactive) | 22% (inactive) | 28% (inactive) | -14.1% (inactive) | 15% (inactive) | 66% (inactive) | 49% (inactive) | 21% (inactive) | 63% (inactive) | – | – | – | –
COC1OCC(O)C(O)C1O (configuration not stated) | – | – | 8.15% (inactive) [middle of 4 runs] | – | – | 1.2% (inactive) [middle of 4 runs] | – | – | -8.1% (inactive) [middle of 4 runs] | – | – | -0.95% (inactive) [middle of 4 runs] | – | – | -7.4% (inactive) [middle of 4 runs] | -2.4% (inactive) [middle of 4 runs] | – | –
COC1OC(C(O)CO)C(O)C(O)C1O (configuration not stated) | – | – | 13.7% (inactive) [middle of 4 runs] | – | – | 12.2% (inactive) [middle of 4 runs] | – | – | – | – | – | – | – | – | 25.1% (inactive) [middle of 4 runs] | – | – | –
COc1nc2nc(C(O)C(O)CO)cnc2c(=O)n1C (configuration not stated) | – | – | -6.55% (inactive) [middle of 4 runs] | – | – | -5.2% (inactive) [middle of 4 runs] | – | – | – | – | – | 7.15% (inactive) [middle of 4 runs] | – | – | – | -5.55% (inactive) [middle of 4 runs] | – | –
